Screening data as filed in PubChem.
Yp Topo-I inh: Yersinia pestis topoisomerase I inhibitors, primary screen, biochemical, cleavage product accumulation, plate reader, single point; DNA topoisomerase I (Yersinia pestis CO92); Y. pestis Topo-I cleavage product accumulation; activity, % at 10 µM; 360,000 tested, 0.064% active; AID 504884, 2011; in the data active = activity above about 50%, passing the limit was not always enough
PriA SSB inh: inhibitors of Klebsiella pneumoniae PriA binding to SSB C-terminal tail, primary screen, biochemical, AlphaScreen; PriA–SSB C-terminal tail interaction (Klebsiella pneumoniae); AlphaScreen SSBct-PriA binding, biotinylated peptide; inhibition, % at 33 µM; 430,000 tested, 0.6% active; in the data active = inhibition mostly above about 37%, no sharp cut-off; inactive = mostly below about 20%;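 also: plate controls were negative control peptide for no effect and reference peptide for full effect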
MazF activator: activators of E. coli MazEF toxin-antitoxin RNase, primary screen, biochemical, fluorescence, uHTS | Endoribonuclease toxin MazF (Escherichia coli (strain K12)), P0AE70 | FAM/BHQ RNA-DNA oligo cleavage fluorescence, 5 h | activation, % at 20 µM | 350,000 tested, 0.32% active; in the data active = activation above about 50%
Target sequence (P0AE70 whole entry, looked up): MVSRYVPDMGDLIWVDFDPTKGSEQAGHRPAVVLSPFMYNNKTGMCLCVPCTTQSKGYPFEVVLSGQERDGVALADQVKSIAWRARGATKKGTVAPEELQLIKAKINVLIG
SARS 3CLpro inh: SARS-CoV 3CLpro protease inhibitors, primary screen, biochemical, quenched FRET. Replicase polyprotein 1ab (Severe acute respiratory syndrome coronavirus), P0C6X7. AID 1706, 2009. inhibition, % at 6 µM. recombinant SARS-CoV 3CLpro, quenched FRET peptide cleavage. 290,000 tested, 0.14% active; in the data active = inhibition above about 12%
Starred values were filed as active, the others as inactive; i = inactive; nt = no result shown; + = active, no number; ! = not confirmed by another sample. An excerpt weighted towards active compounds, which were near 0.9% of everything screened.

SMILES	Yp Topo-I inh	PriA SSB inh	MazF activator	SARS 3CLpro inh
O=C(CN1C(=O)c2ccccc2C1=O)Nc1ccc(Cl)c(C(=O)c2ccccc2)c1	nt	-7.0	nt	nt
CN1CCN(c2cc(N3CCCC3)ccc2[N+](=O)[O-])CC1	nt	59.4*	nt	nt
O=C1c2ccc3c4c(ccc(c24)C(=O)N1NC(=O)C(F)(F)F)CC3	1.6	-0.2	-6.5	-1.9
CCCCCC(=O)N1CC2(CC(c3cccc(NC(=O)[C@@H]4CCC(=O)N4)c3)=NO2)C[C@@H]1C(N)=O (some centres not stated)	1.4	1.3	9.0	nt
COc1ccc(CCNC(=O)c2ccc(-c3ccccc3Cl)o2)cc1	nt	-2.0	nt	nt
CC1(C)NC(=O)N(CC(=O)Nc2nc(-c3ccccn3)cs2)C1=O	nt	106.5*	nt	nt
COc1ccc(F)cc1S(=O)(=O)NCCc1nc(-c2cccs2)cn1C	nt	-6.0	nt	nt
Cc1ccncc1Nc1nc(Cc2ccsc2)cs1	nt	-15.0	nt	nt
NC(=O)c1ccc(NC(=O)c2csc(Nc3ccccc3)n2)cc1	nt	12.0	nt	nt
C=CCSC1=N/C(=C\c2cc(OC)c3c(c2)OCO3)C(=O)S1	-4.1	-24.6	517.5*	5.3
CCN(CCCNC(=O)CC(C(=O)N1CCc2ccccc21)n1ccnc1)c1cccc(C)c1 (configuration not stated)	8.6	47.5*	-1.4	2.0
COc1cc(OC)c(NC(=S)Nc2cccc(C(C)=O)c2)cc1Cl	-6.9	6.3	-0.9	1.2
CC(C)n1cc(/C=C/c2cc[n+](C)cc2)c2ccccc21	-1.0	-10.4	69.0*	-16.3
Cc1c(C(O)=C2C(=O)C(=O)N(CCN3CCOCC3)C2c2cccs2)cnn1-c1ccccc1 (configuration not stated)	nt	-5.8	nt	nt
Cc1cc2cc(CNC(=S)NCc3ccccc3)ccc2n1C	1.6	74.8*	22.9	1.1
S=C1SCN(Cc2ccccn2)CN1Cc1ccco1	-1.3	48.1*	-3.8	-4.0
NCC(=O)Nn1cnnc1CN	nt	98.0*	nt	nt
CCn1cc(/C=C/c2cc[n+](C)cc2)c2ccccc21	-6.0	-6.4	i	-13.3
CCN(CC)c1ccc2cc3ccc(N)cc3[n+](-c3ccccc3)c2c1	nt	116.8*	nt	nt
Cc1nn(-c2ccccc2)c(N)c1N=Nc1ccccc1	9.5	58.3	0.4	-0.3
C=CCn1nnnc1SCC(=O)Nc1ccccc1OC	nt	-9.0	nt	nt
O=C(Nc1ccc(S(=O)(=O)Nc2nccs2)cc1)c1ccccc1F	nt	0.0	nt	nt
CN(N=Nc1cccc([N+](=O)[O-])c1)c1ccccc1	2.0	-4.1	9.5	-2.5
CCOC(=O)c1cc2c(=O)n3ccccc3nc2n(Cc2ccc(Cl)cc2)c1=N	2.0	-0.1	+	nt
C=CCNC(=S)NNC(=O)c1ccccn1	nt	148.5*	nt	nt
SMILES	Yp Topo-I inh	PriA SSB inh	MazF activator	SARS 3CLpro inh
O=C(CSc1cccc2cccnc12)NC1CCS(=O)(=O)C1 (configuration not stated)	nt	37.0*	nt	nt
Oc1ccc(/C=N/NC(=S)Nc2cccnc2)c(O)c1O	-13.4	nt	60.4*	-1.5
Cc1[nH]c2ccccc2c1S(=O)(=O)CCNC(=O)NC(C)(C)C	nt	1.0	nt	nt
Cc1ccc(C=C2C(=O)c3ccccc3C2=O)o1	-4.1	0.1	91.3*	-0.2
Oc1c(Cl)cc(CN2CCOCC2)c2cccnc12	-4.3	114.8*	3.3	nt
O=Nc1cc(CN2CCOCC2)c(O)c2ncccc12	nt	28.0	nt	nt
CCOc1ccc(-c2nc(NC(=O)c3cccc(S(=O)(=O)CC)c3)sc2C)cc1	nt	-3.0	nt	nt
COC(=O)c1cc(NS(=O)(=O)c2ccc(N3CCC(C)CC3)c([N+](=O)[O-])c2)cc(C(=O)OC)c1	3.5	56.2*	4.1	3.5
Cc1noc(C2CCCN2C(=O)NCCCc2ccccc2)n1 (configuration not stated)	nt	54.0*	nt	nt
COc1ccc(C(=O)NC2CCC(Oc3ncccn3)CC2)cc1F (configuration not stated)	nt	4.0	nt	nt
NC(=O)N/N=C\c1ccc(OC(F)F)cc1	nt	6.0	nt	nt
Cc1cc(NC(=O)c2cc3ccccc3o2)n(-c2nc3c(cnn3-c3ccc(F)cc3)c(=O)[nH]2)n1	nt	-5.0	nt	nt
COc1cc(C(C)=O)ccc1OCC(=O)NCCOc1cccc(C(F)(F)F)c1	nt	-10.0	nt	nt
C=CCNC(=S)NN=C(C)c1ccccn1	nt	-5.4	nt	nt
CCCc1cc(=O)[nH]c(-n2nc(C)cc2NC(=O)C(C)(C)CCl)n1	nt	44.0*	nt	nt
Cc1cc(NC(=O)c2nc3ccccc3s2)on1	nt	8.0	nt	nt
CCCN1CCCc2cc(CCNS(=O)(=O)c3ccc(OC)cc3C)ccc21	nt	52.0*	nt	nt
CN(C)CCN(C(=O)c1ccc2ccccc2c1)c1nc2c(F)cc(F)cc2s1	16.4	37.0*!	-9.0	-4.3
Cc1cccc(C(N)=NOC(=O)c2ccoc2C)c1	nt	-0.3	nt	nt
CC1=NN(c2ccccc2)C(=O)/C1=C/c1cc(C)n(C2CC2)c1C	5.9	-7.2	77.1*	-2.6
COc1ccc(C2(CNC(=O)c3cc4ccccc4s3)CCOCC2)cc1	nt	-5.0	nt	nt
CC(C)(C)c1csc(NC(=O)Nc2ccccc2)n1	6.9	-0.7	7.2	4.2
CN(C1CCCCC1)S(=O)(=O)c1ccc(I)cc1	nt	-3.0	nt	nt
CCOC(=O)c1ccc(NC(=O)c2cc3cccc(OC)c3oc2=O)cc1	nt	-12.0	nt	nt
CC(=NNC(=O)c1cc(C)nc2ccccc12)c1ccccn1	nt	94.1*	nt	nt
SMILES	Yp Topo-I inh	PriA SSB inh	MazF activator	SARS 3CLpro inh
O=C(NCc1nnc(SCC(=O)N2CCOCC2)o1)c1ccccc1	-1.4	56.0*	4.7	nt
CCOc1cc(/C=C2/SC(=S)NC2=O)ccc1OC(=O)c1ccco1	2.4	6.8	31.0	-1.2
CCCCn1c(O)c(C(CC)=Nc2ccc(OC)cc2OC)c(=O)[nH]c1=O	23.0	6.4	6.3	1.7
N#Cc1nc(-c2cccs2)oc1NCc1ccccc1Cl	-2.9	45.1*	-3.0	-0.5
Nc1c(C(=O)c2ccc(Br)s2)oc2ccccc12	4.4	-8.5	63.9*	-5.3
CN(N=Nc1ccc([N+](=O)[O-])cc1)c1ccccc1	-6.6	11.2	+	-1.6
COc1ccc(C(=O)NC(=C(Cl)Cl)S(=O)(=O)c2ccc(C)cc2)cc1	14.6	-5.4	7.7	8.6
COc1ccc(Nc2ccc(N3C(=O)CCC3=O)cc2[N+](=O)[O-])cn1	-3.9	-16.5	0.0	0.5
O=C(c1ccc2nsnc2c1)N1C2CCC1CC(S(=O)(=O)c1ccccc1)C2 (configuration not stated)	nt	74.0*	nt	nt
C(=C\c1ccccc1)/CSc1ncnc2c1oc1ccccc12	nt	-7.0	nt	nt
O=C(Nc1ccccc1)Nc1nc(C(=O)NCCc2c[nH]c3ccccc23)cs1	nt	41.0*	nt	nt
Cc1ccc(-c2ccc(/C=C3/N=C(c4cccs4)OC3=O)o2)cc1Cl	nt	17.6	nt	nt
